Several values for one entry are separate records, joined by “and”; a condition that tells them apart may be missing. Equal entries are not always repeated. Results filed as inconclusive are left out. Where a call stands in place of a potency, no number is given. Some compounds were tested as several samples or in several runs, with calls that do not always agree. Activity calls are given as the source filed them. Unless noted, calls follow the shape of the dose curve; as a rule, active = well fitted curve in the direction sought with a large enough effect in the repeat runs; inconclusive = weak or mixed curves; inactive = no such curve, though single readings can be large; an effect the other way counts as inactive or inconclusive.
What was measured:
[1] = qHTS assay to test for compound auto fluorescence at 535 nm (green) in HEK293 cells (AID 720680); also: potency is read from the fitted curve at half-maximal effect
[2] = qHTS assay to test for compound auto fluorescence at 460 nm (blue) in HEK293 cell free culture (AID 720681); also: potency is read from the fitted curve at half-maximal effect
Method in brief: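 Blue fluorescence (Ex 405/Em 460 nm, triamterene-equivalent) was read immediately after pin transfer of compound or DMSO into medium (DMEM, 10% FBS) without cells.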

[3] = qHTS assay to test for compound auto fluorescence at 535 nm (green) in HEK293 cell free culture (AID 720682); also: potency is read from the fitted curve at half-maximal effect
Method in brief: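 Each library compound, or DMSO control, is added by pintool to medium alone, comprising DMEM and 10% FBS. Emission at 535 nm following 485 nm excitation is quantified against fluorescein.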

[4] = qHTS assay to test for compound auto fluorescence at 590 nm (red) in HEK293 cell free culture (AID 720683)
Method in brief: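 Red-channel autofluorescence of compounds in culture medium (DMEM, 10% FBS), no cells, measured at 540/590 nm. Rose Bengal sodium is the reference fluorophore for equivalence.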

[5] = qHTS assay to test for compound auto fluorescence at 590 nm (red) in HepG2 cell free culture (AID 720684)
Method in brief: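 No cells present: MEM + 10% FBS only. Compound pinned in, red label read (540/590 nm). Activity = fluorescence equivalent to Rose Bengal sodium.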

[6] = qHTS assay to test for compound auto fluorescence at 460 nm (blue) in HepG2 cell free culture (AID 720685); also: potency is read from the fitted curve at half-maximal effect
Method in brief: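 Cell-free plates of MEM plus 10% FBS received 23 nL compound or DMSO vehicle; blue-channel (405/460 nm) intensity scored against triamterene as reference fluorophore.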

[7] = qHTS assay to test for compound auto fluorescence at 535 nm (green) in HepG2 cell free culture (AID 720686); also: potency is read from the fitted curve at half-maximal effect
[8] = qHTS assay to test for compound auto fluorescence at 460 nm (blue) in HepG2 cells (AID 720687); also: potency is read from the fitted curve at half-maximal effect
Method in brief: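 Blue-channel autofluorescence (Ex/Em 405/460 nm, triamterene-equivalent) was measured after 1 hr compound exposure at 37 C, 5% CO2. Cells were HepG2, plated overnight at 37 C in MEM plus 10% FBS.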

[9] = qHTS assay to identify small molecule antagonists of the glucocorticoid receptor (GR) signaling pathway - cell viability counter screen (AID 720693); also: nearly all actives have a fitted effect of over 55% in size
[10] = qHTS assay for identifying genotoxic compounds that show differential cytotoxicity against isogenic chicken DT40 cell lines with known DNA damage response pathways - wild type cell line (AID 743012); also: nearly all actives have a fitted effect of over 60% in size; also: potency is read from the fitted curve at half-maximal effect
Method in brief: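 300 wt DT40 cells/well; cpd (DMSO) pintool-transferred after ~0.5 h at 37 C/5% CO2; 40 h incubation; CellTiter-Glo added, 30 min RT; luminescence read.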

[11] = qHTS assay for identifying genotoxic compounds that show differential cytotoxicity against isogenic chicken DT40 cell lines with known DNA damage response pathways - Rev3 mutant cell line (AID 743014); also: nearly all actives have a fitted effect of over 55% in size; also: potency is read from the fitted curve at half-maximal effect
[12] = qHTS assay to identify small molecule antagonists of the androgen receptor (AR) signaling pathway - cell viability counter screen (AID 743033; also: nearly all actives have a fitted effect of over 45% in size; also: potency is read from the fitted curve at half-maximal effect)
[13] = qHTS assay for identifying genotoxic compounds that show differential cytotoxicity against isogenic chicken DT40 cell lines with known DNA damage response pathways - Rad54/Ku70 mutant cell line (AID 743015); also: nearly all actives have a fitted effect of over 60% in size; also: potency is read from the fitted curve at half-maximal effect
[14] = qHTS assay to identify small molecule antagonists of the androgen receptor (AR) signaling pathway using the MDA cell line - cell viability counter screen (AID 743041; also: nearly all actives have a fitted effect of over 45% in size; also: potency is read from the fitted curve at half-maximal effect)
Method in brief: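 Using the breast carcinoma line MDA-kb2 AR-luc, test chemicals were co-incubated with R1881 for 16 h; CellTiter-Fluor reagent, added at 15.5 h, provided a fluorescence measure of live cells.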

[15] = biological target: Androgen receptor (Homo sapiens) (UniProt P10275); assay: qHTS assay to identify small molecule agonists of the androgen receptor (AR) signaling pathway using the MDA cell line (AID 743040; also: nearly all actives have a fitted effect of over 20% in size)
Sequence of Androgen receptor (Homo sapiens) (P10275 whole entry, looked up): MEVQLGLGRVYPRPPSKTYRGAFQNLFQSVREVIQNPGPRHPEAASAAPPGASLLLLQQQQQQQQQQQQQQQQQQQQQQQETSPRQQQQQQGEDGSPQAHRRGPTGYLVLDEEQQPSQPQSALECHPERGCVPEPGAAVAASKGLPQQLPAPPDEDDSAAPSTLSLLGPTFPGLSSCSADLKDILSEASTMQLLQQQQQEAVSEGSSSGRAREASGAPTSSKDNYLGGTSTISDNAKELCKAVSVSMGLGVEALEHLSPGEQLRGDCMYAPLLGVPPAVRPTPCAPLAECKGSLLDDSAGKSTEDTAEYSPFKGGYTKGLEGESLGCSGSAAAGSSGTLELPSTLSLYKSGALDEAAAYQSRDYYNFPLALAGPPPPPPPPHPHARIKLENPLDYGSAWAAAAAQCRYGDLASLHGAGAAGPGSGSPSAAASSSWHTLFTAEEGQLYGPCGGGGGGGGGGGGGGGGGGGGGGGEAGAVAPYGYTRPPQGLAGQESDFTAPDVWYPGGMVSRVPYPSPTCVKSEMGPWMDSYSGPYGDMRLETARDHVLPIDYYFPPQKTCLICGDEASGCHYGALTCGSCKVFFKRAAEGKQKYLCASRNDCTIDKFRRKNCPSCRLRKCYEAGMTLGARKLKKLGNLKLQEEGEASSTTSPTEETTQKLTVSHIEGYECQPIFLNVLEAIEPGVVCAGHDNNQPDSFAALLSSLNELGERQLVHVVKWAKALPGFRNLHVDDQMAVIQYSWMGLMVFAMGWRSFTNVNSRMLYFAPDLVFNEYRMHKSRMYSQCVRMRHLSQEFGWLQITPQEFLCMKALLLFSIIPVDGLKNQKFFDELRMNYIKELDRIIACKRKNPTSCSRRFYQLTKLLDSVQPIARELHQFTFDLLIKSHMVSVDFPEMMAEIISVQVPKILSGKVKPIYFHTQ
Method in brief: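 Stable MMTV-luciferase reporter in MDA-kb2 cells; note the promoter carries GR as well as AR response elements. 16 h compound treatment, 37C, 0% CO2; ONE-Glo luminescence endpoint.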

[16] = biological target: Androgen receptor (Homo sapiens) (UniProt P10275); assay: qHTS assay to identify small molecule antagonists of the androgen receptor (AR) signaling pathway using the MDA cell line (AID 743042; also: nearly all actives have a fitted effect of over 55% in size; also: potency is read from the fitted curve at half-maximal effect)
Method in brief: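 Antagonist mode: compounds plus R1881 agonist added to MDA-kb2 AR-luc cells, incubated 16 h at 37C. Luciferase reporter luminescence quantified, with multiplexed CellTiter-Fluor readout for cell viability.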

[17] = biological target: Androgen receptor (Homo sapiens) (UniProt P10275); assay: qHTS assay to identify small molecule antagonists of the androgen receptor (AR) signaling pathway (AID 743035; active = well fitted inhibition curve with a large enough effect in the signal ratio in the repeat runs, not every such curve was filed as active; the % refers to the signal ratio; also: potency is read from the fitted curve at half-maximal effect)
Method in brief: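 In this cell-based reporter screen, compounds were tested in concentration series against R1881-activated HEK293 cells expressing beta-lactamase under UAS control; after 16 h at 37C, FRET substrate was added and fluorescence read 2 h later.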

[18] = biological target: Androgen receptor (Homo sapiens) (UniProt P10275); assay: qHTS assay to identify small molecule agonists of the androgen receptor (AR) signaling pathway (AID 743036; active = well fitted activation curve with a large enough effect in the signal ratio in the repeat runs, with a control signal flat, not every such curve was filed as active; the % refers to the signal ratio)
Method in brief: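 Following a 4 h settling period, AR-UAS-bla HEK293 cells were dosed with compounds for 16 h at 37C. A 2 h room-temperature incubation with LiveBLAzer B/G FRET substrate preceded the fluorescence measurement.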

[19] = biological target: Glucocorticoid receptor (Homo sapiens) (UniProt P04150); assay: qHTS assay to identify small molecule agonists of the glucocorticoid receptor (GR) signaling pathway (AID 720691; active = well fitted activation curve with a large enough effect in the signal ratio in the repeat runs, not every such curve was filed as active; the % refers to the signal ratio)
Sequence of Glucocorticoid receptor (Homo sapiens) (P04150 whole entry, looked up): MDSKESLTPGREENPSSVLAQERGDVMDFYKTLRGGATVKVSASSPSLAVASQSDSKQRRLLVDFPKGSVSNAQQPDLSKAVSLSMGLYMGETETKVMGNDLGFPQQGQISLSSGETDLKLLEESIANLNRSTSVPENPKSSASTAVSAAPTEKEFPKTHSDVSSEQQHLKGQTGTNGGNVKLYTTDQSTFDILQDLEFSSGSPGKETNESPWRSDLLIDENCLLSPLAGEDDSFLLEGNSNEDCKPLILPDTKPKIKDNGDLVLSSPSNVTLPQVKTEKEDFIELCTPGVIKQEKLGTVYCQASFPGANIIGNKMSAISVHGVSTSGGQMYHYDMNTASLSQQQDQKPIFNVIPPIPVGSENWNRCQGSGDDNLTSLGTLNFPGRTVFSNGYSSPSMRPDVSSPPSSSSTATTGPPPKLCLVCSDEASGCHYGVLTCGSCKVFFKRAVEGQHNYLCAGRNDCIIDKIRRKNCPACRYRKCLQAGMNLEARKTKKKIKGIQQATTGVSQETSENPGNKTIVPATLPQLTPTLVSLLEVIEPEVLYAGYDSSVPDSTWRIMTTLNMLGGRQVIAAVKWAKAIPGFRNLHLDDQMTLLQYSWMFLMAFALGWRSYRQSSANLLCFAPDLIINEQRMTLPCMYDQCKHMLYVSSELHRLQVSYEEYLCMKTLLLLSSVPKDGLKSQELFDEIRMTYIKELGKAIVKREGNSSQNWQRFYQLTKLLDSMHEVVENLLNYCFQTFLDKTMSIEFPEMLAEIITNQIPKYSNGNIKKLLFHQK
Method in brief: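 A HeLa cervical cancer line expressing GR and a glucocorticoid response element-driven beta-lactamase gene is treated with compounds for 18 h; LiveBLAzer B/G FRET substrate is then applied and fluorescence read.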

[20] = biological target: Glucocorticoid receptor (Homo sapiens) (UniProt P04150); assay: qHTS assay to identify small molecule antagonists of the glucocorticoid receptor (GR) signaling pathway (AID 720692; active = well fitted inhibition curve with a large enough effect in the signal ratio in the repeat runs, not every such curve was filed as active; the % refers to the signal ratio)
Method in brief: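 GRE-bla HeLa line, dex-stimulated (5 nM final). Compound exposure 18 h, 37 C. Beta-lactamase FRET read after 2 h RT substrate.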
Tags tell the direction and shape of the fitted curve or compound fluorescence and quenching.

| SMILES | Potency [1] | Potency [2] | Potency [3] | outcome [4] | outcome [5] | Potency [6] | Potency [7] | Potency [8] | Potency [9] | Potency [10] | Potency [11] | Potency [12] | Potency [13] | Potency [14] | outcome [15] | Potency [16] | Potency [17] | Potency [18] | Potency [19] | Potency [20] |
| --- | --- | --- | --- | --- | --- | --- | --- | --- | --- | --- | --- | --- | --- | --- | --- | --- | --- | --- | --- | --- |
| CCN(CC)c1ccc2c(C)cc(=O)oc2c1 | inactive | 39.8 µM (active) | inactive | inactive | inactive | 35.5 µM [fluorescent] (active) and 39.8 µM [fluorescent] (active) | inactive | 39.8 µM [fluorescent] (active) | inactive | 30.9 µM (active) and inactive | 69.1 µM (active) | inactive |  |  |  |  |  |  |  |  |
| c1cnc2cc3c(cc2n1)C1CNCC3C1 | inactive | inactive | inactive | inactive | inactive | inactive | inactive | inactive | inactive | inactive | inactive |  | inactive | inactive |  |  |  |  |  |  |
| O=C1OC2(c3ccc(O)cc3Oc3cc(O)ccc32)c2ccccc21 | 3.16 µM [fluorescent] (active) and 2.82 µM [fluorescent] (active) and 3.98 µM [fluorescent] (active) | inactive | 3.55 µM [fluorescent] (active) and 3.98 µM [fluorescent] (active) | inactive | inactive | inactive | 3.16 µM [fluorescent] (active) and 2.82 µM [fluorescent] (active) and 3.55 µM [fluorescent] (active) | inactive | inactive | inactive | inactive | inactive |  |  |  |  |  |  |  |  |
| CC(=O)OCCOCCOCCOC(C)=O | inactive | inactive | inactive | inactive | inactive | inactive | inactive | inactive | inactive | inactive | inactive | inactive | inactive | inactive |  |  |  |  |  |  |
| O=Nc1ccc(Nc2ccccc2)cc1 | inactive | inactive | inactive | inactive | inactive | inactive | inactive | inactive | inactive | 3.88 µM (active) and 3.06 µM (active) | 1.23 µM (active) and 1.72 µM (active) | 17.5 µM (active) and 30.9 µM (active) |  | 61.4 µM (active) | inactive | 54.8 µM (active) |  |  |  |  |
| CCCCC/C=C/CC1CC(=O)OC1=O (configuration not stated) | inactive | inactive | inactive | inactive | inactive | inactive | inactive | inactive | inactive | inactive | inactive | inactive | inactive | inactive |  |  |  |  |  |  |
| CC(C)(C)c1ccccc1 | inactive | inactive | inactive | inactive | inactive | inactive | inactive | inactive | inactive | inactive | inactive | inactive |  | inactive |  |  |  |  |  |  |
| CC(=O)CC(=O)Nc1ccc2[nH]c(=O)[nH]c2c1 | inactive | inactive | inactive | inactive | inactive | inactive | inactive | inactive | inactive | inactive | inactive | inactive |  | inactive |  |  |  |  |  |  |
| COC(=O)c1cccc(C(=O)OC)c1 | inactive | inactive | inactive | inactive | inactive | inactive | inactive | inactive | inactive | inactive | inactive | inactive |  | inactive | inactive | inactive | inactive | inactive |  |  |
| CCN(CC)C(=S)SSC(=S)N(CC)CC |  | inactive | inactive | inactive | inactive | inactive | inactive | inactive | inactive | 106 nM (active) and 96.9 nM (active) and 19.8 nM (active) | 119 nM (active) and 96.9 nM (active) and 38.4 nM (active) | 425 nM (active) and 138 nM (active) and 100 nM (active) | 106 nM (active) and 96.9 nM (active) and 68.6 nM (active) | 376 nM (active) and 243 nM (active) and 222 nM (active) | inactive | 266 nM (active) and 217 nM (active) and 140 nM (active) | 0.123 µM (active) | inactive | inactive | inactive |

From PubChem BioAssay (Tox21)
